Reference: PubChem BioAssay AID2314 (National Center for Advancing Translational Sciences (NCATS), 2010)
Among all 300,000 compounds or so, about 37,000 (12%) were called active. The full list was thinned out, with actives kept by preference. A number with no mark means an inactive call. No stated cut-off is given here; in the data, active means max response mostly above about 13% (no sharp cut-off); inactive means mostly below about 14%.

Assay: Cycloheximide Counterscreen for Small Molecule Inhibitors of Shiga Toxin; further: read at 38.3 µM for the half of the compounds with a filed dose; 0% is about no effect
Conditions: cell reporter, cycloheximide protein synthesis inhibition counterscreen; hits give high values

Point of comparison: `CCCCCNC(=O)Cc1ccc(OC)cc1`, max response -1.71%. Against it:
- CCCCSCCCNC(=O)C1CCC(CNS(=O)(=O)c2ccc(NC(C)=O)cc2)CC1 (configuration not stated) — higher, 0.78%
- Cc1cc(=O)[nH]c(S)c1C#N — lower, -1.97%
- O=C(CN1CCN(C(=S)NC2CCCC2)CC1)Nc1ccc(Oc2ccccc2)cc1 — higher, -0.686%
- Cc1ccc(C(=O)N(CC(=O)NC2CCCC2)c2ccc(F)cc2)s1 — lower, -2.41%
- CCCn1c(NC(=O)C23CC4CC(CC(O)(C4)C2)C3)nc2ccccc21 — lower, -2.34%
- CCC(=O)c1ccc(N2CCN(C(=O)c3cc([N+](=O)[O-])ccc3F)CC2)c(F)c1 — higher, -0.539%
- Cc1ccc2nc3c(cc(C(=O)NCCc4ccccc4)c(=N)n3CC3CCCO3)c(=O)n2c1 (configuration not stated) — lower, -3.51%
- O=C(Nc1ccccc1)C1CCN(C(=O)c2ccc(Br)cc2)CC1 — higher, 11.6%
- O=C(NCc1ccccc1Cl)C1CCCO1 (configuration not stated) — higher, -1.7%
- CSc1ccc(CNC(=O)c2ccc(NC(=O)C3=CSCCO3)cc2)cc1 — higher, 3.98%
- Cc1nc(N)nc(SCc2ccc([N+](=O)[O-])cc2)c1N — lower, -1.9%
- Cc1nc(SCC(=O)c2ccccc2)c([N+](=O)[O-])[nH]1 — higher, -1.4%
- COc1ccc([N+](=O)[O-])cc1NCC(=O)c1ccc(C)cc1 — higher, 20.4%
- Cc1ccc(C)n1NC(=O)c1ccc([N+](=O)[O-])cc1 — higher, -0.957%
- O=C(CNC(=O)Cc1ccccc1)N=Nc1c(O)[nH]c2ccc(Br)cc12 — lower, -2.22%
- CC1(C)CC(CC(=O)O)C(=O)O1 (configuration not stated) — higher, -0.893%
- Cc1cc(C(C)(C)C)oc1C(=O)N(CC(=O)NC1CCCC1)Cc1ccc(Cl)cc1 — higher, 2.13%
- Cc1ccc(S(=O)(=O)N2CC(C)N(S(C)(=O)=O)C2)cc1 (configuration not stated) — lower, -4.88%
- CC(=O)N/C(=N/c1nc(C)cc(C)n1)Nc1ccc(F)cc1F — lower, -4.27%
- COc1ccc(C/C(C)=N/NC(=O)c2ccncc2)cc1 — higher, 3.76%
- O=C1COc2ccc(S(=O)(=O)Nc3ccc(OC(F)(F)F)cc3)cc2N1 — lower, -6.66%
- Fc1cccc(Cl)c1COc1ccc(-c2nnco2)cc1 — higher, 24.9%
- Fc1ccc(COc2cccc(-c3n[nH]c(=S)o3)c2)cc1 — higher, 5.34%
- Cc1cccc(C(=O)Nc2nnc(S(=O)(=O)N3CCCCCC3)s2)c1 — lower, -1.9%
- O=C1/C(=C/c2ccc(F)cc2)SC(=S)N1CCCC(=O)N1CCCCC1CCO (configuration not stated) — higher, 0.37%
- COc1ccc(CC(=O)Nc2cc(S(=O)(=O)N3CCCCC3)ccc2N2CCN(C)CC2)cc1 — lower, -2.16%
- CN1CCN(c2ccc(S(=O)(=O)N3CCCCC3)cc2NC(=O)Cc2ccccc2F)CC1 — higher, 0.822%
- CCCNC(=O)C(=O)Nc1cc2c3c(c1)CCC(=O)N3CCC2 — lower, -6.21%
- Cc1cc(F)ccc1N1CCC(N2CCN(C)C(CCO)C2)CC1 (configuration not stated) — lower, -1.8%
- CCCn1c(C2CCCN2c2nc(-c3ccc(OC)cc3)cs2)nc2ccccc21 (configuration not stated) — higher, 3.07%
- CCCn1c(C(O)c2cc(OC)ccc2OC)nc2ccccc21 (configuration not stated) — lower, -2.36%
- COC(=O)c1ccc(CSc2ccc3nnc(-c4ccccc4)n3n2)o1 — higher, 15.3%
- Cc1nnc2n1N=C(c1ccc3c(c1)NC(=O)CO3)CS2 — higher, -0.735%
- CC(C)CNC(=S)Nc1ccc(F)cc1 — lower, -3.91%
- C/C(=N\NC(=S)NC1CCCCC1)c1ccc(C)o1 — higher, 26.6%
- Cc1cc(C)cc(NC(=S)NCc2ccc(F)cc2)c1 — lower, -3.19%
- S=C(Nc1ccc(Br)cc1Cl)NC1CCN(Cc2ccccc2)CC1 — lower, -4.37%
- Cc1ccc(NC(=O)CSCC(=O)NC2CCCCC2)cc1 — higher, 1.06%
- CC(Oc1ccc(Br)cc1Br)C(=O)NC1CCCC1 (configuration not stated) — higher, -1.67%
- Cc1ccc(/C=N/NC(=S)Nc2cccc(S(=O)(=O)N(C)C)c2)o1 — higher, 11.3%
- S=C(Nc1ccc(Br)cc1)NC1CCN(Cc2ccccc2)CC1 — lower, -1.87%
- Cc1ccc(-n2c(C)nnc2SCC(=O)NC2CC2)cc1 — higher, 1.87%
- O=C(CN1CCN(Cc2ccccc2)CC1)Nc1ccc(F)c(F)c1 — higher, 2.05%
- COc1ccc(C2CC(c3cccs3)=NN2c2nc(C)c(C(C)=O)s2)cc1OC (configuration not stated) — higher, 14%
- CCN(CC)CCCNC(=O)c1c(O)c2cc(F)cc3c2n(c1=O)C(C)CC3 (configuration not stated) — lower, -7.23%
- O=C(N/C(=C\c1ccc([N+](=O)[O-])cc1)C(=O)N1CCOCC1)c1cccc(Br)c1 — higher, 0.841%
- COc1ccc(/C=C/C(=O)Nc2c(C)nn(C)c2C)cc1COc1ccc(Br)cc1 — lower, -4.32%
- Cc1ccc(S(=O)(=O)N2CCN(c3ccccc3)CC2)cc1C — lower, -2.26%
- CN(CC(=O)Nc1c(Cl)cccc1Cl)C(=O)CNC(=O)C1CCCCC1 — higher, 5.73%
- O=C(O)CCc1nc2cc(Cl)ccc2n(Cc2ccccc2)c1=O — higher, -1.53%
- Cc1nnc(SC(C)C(=O)Nc2ccc(S(=O)(=O)NC3CCCCC3)cc2)s1 (configuration not stated) — lower, -4.95%
- CCOCCCN(C)C1CCN(C(=O)c2oc3ccccc3c2NC(=O)Cc2cccc([N+](=O)[O-])c2)CC1 — lower, -8.08%
- COc1ccc(OC)c(C(=O)c2coc3ccc(OC)cc23)c1 — lower, -2.15%
- COc1ccc(OC)c(C(=O)c2ccc(C(=O)O)cc2)c1 — higher, 5.22%
- COc1ccccc1OCc1ccc(C(=O)NC(C)c2ccccc2)o1 (configuration not stated) — higher, -0.796%
- CC(C)(C)NC(=O)c1cccc(NC(=O)Cc2ccc(Br)cc2)c1 — lower, -3.99%
- CN(C)C(=O)c1nc2ccc(Cl)cn2c1CNCc1cccc(OC(F)(F)F)c1 — higher, 0.689%
- C/C(=N\NC(=O)Cc1ccc(Br)cc1)c1cccnc1 — higher, 1.49%
- C/C(=N\NC(=O)c1cc(-c2ccc(O)cc2)nc2ccccc12)c1cccnc1 — higher, 17%
- CC1CCc2sc(C(=O)N/N=C/C3CCCCC3)cc2C1 (configuration not stated) — higher, 8.2%
- C/C(=N\NC(N)=S)c1cccnc1 — lower, -2.63%
- C/C(=N\NC(=O)c1cccc([N+](=O)[O-])c1)c1cccnc1 — higher, 11.9%
- COCc1c(C(=O)N/N=C(\C)c2ccncc2)nnn1-c1nonc1N — higher, -0.414%
- C/C(=N\NC(N)=S)c1ccncc1 — lower, -1.83%
- C/C(=N\NC(=O)c1cccnc1)c1ccc(-n2ccnc2)cc1 — higher, -1.63%
- C/C=N/NC(=O)CCCC(=O)N/N=C/C — lower, -6.46%
- CCOC(=O)c1c(NC(=O)Cn2nc(C(F)(F)F)cc2C)sc2c1CCC2 — higher, 4.3%
- CCCc1nc2oc3c(OCC)ncnc3c2c2c1COC(C)(C)C2 — lower, -2.02%
- CCOC(=O)/C(N=Nc1cc(C(=O)O)cc(C(=O)O)c1)=C(\O)CCl — higher, -1.38%
- Cc1cccc(CN2CCC(CNC(=O)Nc3ccc(F)c(Cl)c3)CC2)c1 — higher, 0.642%
- COc1ccc(/C(C)=N\NC(=O)c2ccc(-c3ccccc3)cc2)c(F)c1 — higher, 0.503%
- CNC(=O)C(NC(=O)c1ccccc1)=C(C)C — higher, 3.38%
- CSc1ccc(CN2C(=O)NC3(CCCCCC3)C2=O)cc1 — lower, -3.95%
- O=C(Nc1ccc2ccccc2c1)/C(=C/c1cccc(Br)c1)NC(=O)c1ccco1 — lower, -5.2%
- O=C(Nc1ccccc1)O/N=C1\CCCCC1c1ccc([N+](=O)[O-])cc1[N+](=O)[O-] (configuration not stated) — higher, -0.778%
- COc1ccc2c(c1)CCC/C2=N\OC(=O)c1ccccc1F — higher, 33%
- CN(C)S(=O)(=O)c1ccc(N/C=C(\[N+](=O)[O-])S(=O)(=O)c2ccccc2)cc1 — lower, -2.27%

With `O=C(Nc1ccc(C(=O)NCc2ccccc2Cl)cc1)C1=CSCCO1` the max response was 31.9% (active).
For `Cc1nc(SCc2ccc(F)cc2)c([N+](=O)[O-])[nH]1`, the max response was 12.6% (active).
With `Cc1ccc(C(=O)NNC2=Nc3cc([N+](=O)[O-])ccc3OC2)cc1` the max response was 20.2% (active).
In the case of `C/C(CC1CC(C)(C)OC1=O)=N/Nc1nc(-c2ccccc2)cs1` (configuration not stated), the max response is reported as 24.7% (active).
In the case of `COc1ccc(C/C(C)=N/NC(=O)c2cc(C)oc2C)cc1`, the max response is reported as 26.5% (active).
For `Fc1ccc(COc2ccc(-c3nnco3)cc2)cc1`, the max response was 52.6% (active).
In the case of `CCN1CCN(c2ccc(S(=O)(=O)N3CCCCC3)cc2NC(=O)Cc2c(Cl)cccc2Cl)CC1`, the max response is reported as 44.2% (active).
In the case of `CCCn1c(CCNc2nc(-c3ccc(OC)cc3)cs2)nc2ccccc21`, the max response is reported as 6.09% (active).
In the case of `Cc1ccc(NC(=S)Nc2ccc(F)cc2)cc1`, the max response is reported as 8.11% (active).
For `Cc1ccc(/C=N/NC(=S)NC2CCCCC2)o1`, the max response was 24.4% (active).
In the case of `Cc1ccc(NC(=S)NC2CCCC2)cc1`, the max response is reported as 26.6% (active).
With `Cc1cc(Br)ccc1NC(=S)NC1CCCC1` the max response was 30.4% (active).
In the case of `COc1ccc2occ(C(=O)c3ccc(N=C(C)N(C)C)cc3)c2c1`, the max response is reported as 28.3% (active).
In the case of `C/C(=N/NC(=O)c1ccn(C)n1)c1ccncc1`, the max response is reported as 51.6% (active).
For `C/C(=N\NC(=O)c1ccc2ccccc2c1)c1cccnc1`, the max response was 34.4% (active).
In the case of `C/C(=N\NC(=O)c1cc2c(s1)CCC(C)C2)c1cccnc1` (configuration not stated), the max response is reported as 19.2% (active).
In the case of `C/C(=N\NC(=O)c1cccnc1)c1ccc(-c2ccccc2)cc1`, the max response is reported as 12.6% (active).
For `C/C(=N\NC(=O)c1nc(C)cc(C)n1)c1ccccc1`, the max response was 31.4% (active).
With `O=C(Nc1ccccc1)O/N=C1/CCCc2occc21` the max response was 19.6% (active).
